# Molecular target: T1, ETS1 (UniProt P14921)
# T1 sequence: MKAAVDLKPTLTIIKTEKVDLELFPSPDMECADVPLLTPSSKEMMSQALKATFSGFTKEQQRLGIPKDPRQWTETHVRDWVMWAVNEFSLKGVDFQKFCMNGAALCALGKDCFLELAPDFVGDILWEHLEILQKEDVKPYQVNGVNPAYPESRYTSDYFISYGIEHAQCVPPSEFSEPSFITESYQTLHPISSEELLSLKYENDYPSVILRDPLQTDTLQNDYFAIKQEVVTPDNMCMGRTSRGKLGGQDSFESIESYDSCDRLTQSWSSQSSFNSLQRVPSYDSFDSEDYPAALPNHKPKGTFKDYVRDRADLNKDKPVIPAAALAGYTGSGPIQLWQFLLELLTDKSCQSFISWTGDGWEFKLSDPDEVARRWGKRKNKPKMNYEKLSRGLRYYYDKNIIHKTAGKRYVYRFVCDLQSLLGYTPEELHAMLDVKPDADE
# Assay: TF binding intensity (PBM fluorescence), negative control probe (arbitrary fluorescence units); higher = stronger binding
# Procedure: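 gcPBM negative-control 36-bp genomic probes lacking TF binding sites. Each was incubated with recombinant human ETS1 or RUNX1 alone and detected by antibody fluorescence. Values are medians over replicate spots (4 spots for the ETS1-RUNX1 arrays, 3 for the ETS1-ETS1 array). The probes sit in constant array flanks that are not printed.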
row,Sequence,TF binding intensity
1,CCAGCCAACCCAAAGACCACACCCCACCACCTCCTC (protein concentration 1 nM),491
2,CTACACATTTTAAAGAAAGAGACCACAGTTCTTTAT (protein concentration 10 nM),122
3,CTGGGGTGGCGCCAGCCTTATTATGACTAACCATGA (protein concentration 10 nM),105
4,GATGTGGCCTATAGGGATCCTTCACTTAGGCATGAG (protein concentration 10 nM),121
5,GCTCGCCTACCCACTGATTGCCAGTGTCCTGGGTGA (protein concentration 10 nM),107
6,CCCACTGTAATAGGCAGATACTGATGAAGTCCTGCA (protein concentration 10 nM),147
7,AGCTTTCCAAGTTTTTGTGGGCAACATCAACTGTTC (protein concentration 1 nM),486
8,CCCCTGTGCAACCTTTCATTCCCTAAGCCACTTTTC (protein concentration 10 nM),139
9,CTGGTGGCCACCCTTGTGGCGCTGAGGTGCTGAGGT (protein concentration 10 nM),127
10,AAGTCCCTCCTCTAAACCACTTTGATGAGGACCAAA (protein concentration 1 nM),387
11,GGGTCTTGCCATTGAGAGGCAGGTGATGTGCTGTTT (protein concentration 10 nM),132
12,TCCTTTTGCTATACAGACCCCAGAACTCCTGAATGG (protein concentration 10 nM),119
13,TCGAGTGGTGAGAAGGAGAAGGAGCGGCTGGGAGGC (protein concentration 10 nM),137
14,CCCCAGTAGAAGCCACCCAGCCTTTTGTTTGTTTTC (protein concentration 10 nM),133
15,GGGTGGTGGGGCTTTCTTAGCAGCAAAATGTTCGCG (protein concentration 10 nM),223
16,TAAATCAAAAGATGACCAAGCTGGAGAGAAAAGTGA (protein concentration 10 nM),129
17,TGACCGGCGCCGACCCGGGGCGCCGAGAGGCCCACC (protein concentration 10 nM),115
18,CAACCTAACTATAATGCAAATAGGGATTCTTTTTCT (protein concentration 10 nM),88.5
19,GGCTCCTATATTAAAATTGGTATTAGTAGACAATGT (protein concentration 10 nM),131
20,GGTAATAGTTACTGCTGTGGTCTGAATGTTTGTGTC (protein concentration 1 nM),555

row,Sequence,TF binding intensity
1,CTAAATGGCATCTGATGTGGTATCTCTCCTCAGTTC (protein concentration 1 nM),455
2,TTATGAACTGTATCATGTGGTTTGAGTTTAATTTGG (protein concentration 1 nM),487
3,CACACCCGCCTGTTACCCACATGCACAAGCAGTCTG (protein concentration 1 nM),449
4,CCTATTAAATTCAGATTTGCAGTTTGTTTTTTATCA (protein concentration 10 nM),117
5,ACAGGCCCTCCAGGTGTTGAAACCATGCTGGGCTGA (protein concentration 10 nM),102
6,AACACTCAGTGTATTTTAATAAACAACATTTTTTAA (protein concentration 10 nM),96.6
7,CTATAGTATGTCAAAACCACAAAGACAATGTGCAGC (protein concentration 1 nM),466
8,CTTATTATTAATGGTCATTAGCCACAGTCACCACCA (protein concentration 10 nM),137
9,AGTTTCACTGCCCTAAAAATCCTCCGTGCGCCGCCT (protein concentration 10 nM),123
10,AGCAGAGTGTGATGAATGGATTCATATACGGTCTGA (protein concentration 10 nM),103
11,ACACATCAAAATGTCTGTGGTTTTTATGAAAAATAG (protein concentration 1 nM),510
12,CGTTCGTTCGACAGCTCTTGTGGTAAACAGCGTCAA (protein concentration 10 nM),132
13,ACTCATTAGCAGTGAGCCACAAAGACTCTCTGGAAG (protein concentration 1 nM),359
14,CCACCGAGTGTTCTCGTTGCTCCACCGTAGCATCAG (protein concentration 10 nM),124
15,CATCCCTCTGCCAGATGGAATTTGGAGATAAACCTC (protein concentration 10 nM),130
16,TTGAAATGCATTCTCTGTGGGCATATGAAGTAGATT (protein concentration 1 nM),410
17,CTTGGTGTGTCTGAAGAAAGATCAGAAGGCTGGCAT (protein concentration 10 nM),123
18,CAGAAGTTATAATAATTAATGATATCATTCAGTGTG (protein concentration 10 nM),118
19,ACGGAGCTTGCTCTGGCCATCTCTGTCCCTGCCTGT (protein concentration 10 nM),102
20,GTCTTGTTACTGGAGTGTGATAGCACCTAATAATAT (protein concentration 10 nM),150
